Laboratory results taken from PubChem BioAssay (Tox21).
Results filed as inconclusive are left out. Active and inactive are the calls of the source. Calls follow the shape of the dose curve; as a rule, active = well fitted cell-killing curve with a large enough effect in the repeat runs; inconclusive = weak or mixed curves, or effect the other way; inactive = flat fitted curve, though single readings scatter.

experiment: Nuclear factor erythroid 2-related factor 2/antioxidant responsive element (Nrf2/ARE) small molecule agonists: qHTS cell viability counter screen in human keratinocytes (AID 1919968); settings: KeratinoSens HaCaT ARE cells viability, CellTiter-Fluor, 24 h; series mostly up to 92.4 µM; activity change, negative = cytotoxicity: at the top concentration; also: nearly all actives have a fitted effect of over 55% in size
In short: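 In human HaCaT keratinocytes stably expressing an ARE-driven luciferase, compound exposure lasted 23 h at 37 C under 5% CO2. Viable cells are quantified with a protease-based fluorogenic reagent (CellTiter-Fluor) read 1 h after addition.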
% is scaled to controls: 0 for no effect and ±100 for the full control effect; potency is read from the fitted curve at half-maximal effect.

Row | SMILES | activity change, negative = cytotoxicity | Potency
1 | CN=C(NC#N)Nc1ccc(C2=NNC(=O)CC2C)cc1 (stereo not given) | 0.397% [at 42.5 µM] (inactive) | 
2 | CCN(CC)CCOC(=O)C(Cc1cccc2ccccc12)CC1CCCO1 (stereo not given) | 19.5% [at 42.5 µM] (inactive) | 
3 | O=c1[nH]cnc2ccccc12 | 4.66% (inactive) | 
4 | CCCCCCCCCCOc1cc2c(=O)c(C(=O)OCC)c[nH]c2cc1OCC | -4.24% [at 8.39 µM] (inactive) | 
5 | CCC(=O)CC(C)CC (stereo not given) | 1.61% [at 0.349 µM] (inactive) | 
6 | CCCCOCCOC(=O)COc1ccc(Cl)cc1Cl | -1.23% (inactive) | 
7 | CC(=O)CC(=O)OC(C)(C)C | 0.499% (inactive) | 
8 | CC(COC(C)(C)C)OCCCO (stereo not given) | -2.39% (inactive) | 
9 | CCCC1CCCC(=O)O1 (stereo not given) | -1.11% (inactive) | 
10 | CCCCCCCCCOC(=O)c1ccccc1C(=O)OCCCCCCCCC | 13.9% (inactive) | 
11 | N#CC1(N)CCCCC1 | 2.83% (inactive) | 
12 | Cc1ccc(-n2nc(C(C)(C)C)cc2NC(=O)Nc2ccc(OCCN3CCOCC3)c3ccccc23)cc1 | -1.12% [at 42.5 µM] (inactive) | 
13 | CCN(CCCCOC(=O)c1ccc(OC)c(OC)c1)C(C)Cc1ccc(OC)cc1 (stereo not given) | 2.54% [at 42.5 µM] (inactive) | 
14 | C=COCC(C)C | 1.33% (inactive) | 
15 | C/C=C/C(=O)OCC(C)C | -0.606% (inactive) | 
16 | N#CSc1ccc(N)c([N+](=O)[O-])c1 |  | 43.5 µM (active)
17 | C=C(C)C(=O)OCCCCCCCCCCOC(=O)C(=C)C | 0.82% (inactive) | 
18 | Cc1ccc(C(=O)Oc2ccc(C(O)CNC(C)(C)C)cc2OC(=O)c2ccc(C)cc2)cc1 (stereo not given) | -22.1% [at 42.5 µM] (inactive) | 
19 | C/C=C/C(=O)Oc1c(CCCCCC(C)C)cc([N+](=O)[O-])cc1[N+](=O)[O-] |  | 17.2 µM (active)
20 | O=C(CCCCCCCCc1cccnc1)N1CCC(C=C(c2ccccc2)c2ccccc2)CC1 |  | 15.4 µM (active)

Row | SMILES | activity change, negative = cytotoxicity | Potency
21 | O=C1CCCN1CCO | -13% (inactive) | 
22 | N=C(N)c1ccc(OCCCOc2ccc(C(=N)N)cc2)cc1 | -14.9% [at 42.5 µM] (inactive) | 
23 | COCCCCCCCCOCCC[Si](C)(O[Si](C)(C)C)O[Si](C)(C)C |  | 61.1 µM (active)
24 | CCOC(=N)CC(=O)OCC | -9.53% (inactive) | 
25 | Oc1ccc2c(c1)CCC2 | -0.238% (inactive) | 
26 | CC(C)(C)c1nnc(NS(=O)(=O)c2ccccc2)s1 | 0.594% [at 42.5 µM] (inactive) | 
27 | CCCCc1nc2cccnc2n1Cc1ccc(-c2ccccc2-c2nnn[nH]2)cc1 | -7.94% (inactive) | 
28 | O=C(O)Cc1csc(-c2ccc(Cl)cc2)n1 | 1.71% [at 42.5 µM] (inactive) | 
29 | CCOC(=O)Nc1ccc(NCc2ccc(F)cc2)nc1N | -0.996% [at 42.5 µM] (inactive) | 
30 | CC(Cl)C(Cl)Cl (stereo not given) | -1.89% (inactive) | 
31 | O=C(O)C[C@H](O)C[C@H](O)/C=C/c1c(C2CC2)nc2ccccc2c1-c1ccc(F)cc1 | -15.1% [at 19 µM] (inactive) | 
32 | CC(=O)Nc1cccc(C)c1 | 3.41% (inactive) | 
33 | CCCCCCc1ccc(N)cc1 | -14.4% (inactive) | 
34 | O=C=Nc1cccc(C(F)(F)F)c1 | -23.6% (inactive) | 
35 | Cc1cc(SC2=C(O)C[C@@](CCc3ccc(N)cc3)(C(C)C)OC2=O)c(C(C)(C)C)cc1CO | -0.878% (inactive) | 
36 | CCCCC(CC)CN1C(=O)C2C3C=CC(C3)C2C1=O (stereo not given) | 0.737% (inactive) | 
37 | NCCS | -1.12% [at 42.5 µM] (inactive) | 
38 | O=S1(=O)CC(Cl)(Cl)C(Cl)(Cl)C1 |  | 6.11 µM (active)
39 | CN1CCN(C2Cc3ccccc3Sc3ccc(Cl)cc32)CC1 (stereo not given) |  | 29.8 µM (active)
40 | CCOC(=O)C1=NN(c2ccc(Cl)cc2Cl)C(C)(C(=O)OCC)C1 (stereo not given) | 15.4% (inactive) | 
